High-throughput results deposited in PubChem by several laboratories.
GDH-TPI counter-1 – counter-screen for M. tuberculosis FBA inhibitors: GDH-TPI coupled enzymes | GDH-TPI coupled enzyme counterscreen, NADH absorbance | inhibition, % at 4.8 µM | 1.2% of 360,000 active | AID 588335; in the data active = inhibition above about 30%;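 also: 0% = DMSO wells and 100% = wells lacking the enzyme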
PrPC TRFRET – cell surface PrPC inhibition, primary TR-FRET screen; 0.43% of 370,000 active; TR-FRET read-out; P04156; inhibition, % at 13.8 µM; AID 720596; in the data active = inhibition above about 24%; also: 0% = median of the test wells and 100% = reference compound wells
BJeLR lethal – BJeLR cell viability loss. BJeLR (HRASV12) viability, CellTiter-Glo ATP luminescence, 48 h. inhibition, % (concentration not given with the values). 0.17% of 300,000 active. AID 1554; in the data active = inhibition above about 50%
Mtb FBA inh – inhibitors of M. tuberculosis fructose-bisphosphate aldolase; AID 588726; inhibition, % at 1 µM; P9WQA3; 2.3% of 360,000 active; purified M. tuberculosis FBA, fluorescence read-out;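 also: 0% = vehicle and 100% = reference inhibitor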
RecA splice inh – Mtb RecA intein splicing inhibition | cell-free RecA intein splicing, fluorescence | inhibition, % (no concentration beside the values) | 0.75% of 290,000 active; in the data active = inhibition above about 30%;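 also: 0% = vehicle wells and 100% = reference inhibitor control wells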
Target sequence (P9WHJ3 whole entry, looked up, canonical isoform): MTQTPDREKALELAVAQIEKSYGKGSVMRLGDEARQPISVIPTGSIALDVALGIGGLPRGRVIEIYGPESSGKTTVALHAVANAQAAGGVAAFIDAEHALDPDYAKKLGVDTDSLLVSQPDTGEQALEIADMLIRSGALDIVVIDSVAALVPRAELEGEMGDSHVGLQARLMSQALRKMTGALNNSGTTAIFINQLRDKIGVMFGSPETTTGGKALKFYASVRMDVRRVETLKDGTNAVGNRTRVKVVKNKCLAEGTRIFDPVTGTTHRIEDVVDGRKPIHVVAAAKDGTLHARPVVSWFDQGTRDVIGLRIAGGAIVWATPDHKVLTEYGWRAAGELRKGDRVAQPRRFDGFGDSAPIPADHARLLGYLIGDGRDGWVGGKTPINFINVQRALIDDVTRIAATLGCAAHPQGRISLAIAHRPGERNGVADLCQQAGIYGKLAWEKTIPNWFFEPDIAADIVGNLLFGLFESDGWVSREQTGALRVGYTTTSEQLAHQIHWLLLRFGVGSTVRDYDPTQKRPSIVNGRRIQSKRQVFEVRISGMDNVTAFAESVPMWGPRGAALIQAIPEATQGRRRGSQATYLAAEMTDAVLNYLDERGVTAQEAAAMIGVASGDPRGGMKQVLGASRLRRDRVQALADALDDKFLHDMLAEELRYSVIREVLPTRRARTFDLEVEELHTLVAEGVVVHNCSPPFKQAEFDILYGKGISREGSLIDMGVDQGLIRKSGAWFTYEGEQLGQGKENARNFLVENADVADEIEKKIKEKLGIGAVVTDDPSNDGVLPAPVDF
Mtb FBA confirm – confirmation of M. tuberculosis fructose-bisphosphate aldolase inhibitors; shares compounds with Mtb FBA inh; purified M. tuberculosis FBA, fluorescence read-out; inhibition, % at 1 µM; 78% of 5,600 active;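 also: 0% = vehicle wells and 100% = reference inhibitor wells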
GDH-TPI counter-2 – counter-screen for M. tuberculosis FBA inhibitors: GDH-TPI coupled enzyme inhibition. inhibition, % at 1 µM. GDH-TPI coupled enzyme counterscreen, fluorescence. 81% of 5,600 active. shares compounds with Mtb FBA inh. AID 652141; in the data active = inhibition above about 10%
GDH-TPI DR – inhibits GDH-TPI coupling enzymes in dose response. shares compounds with Mtb FBA inh. GDH-TPI coupled enzyme assay, fluorescence, artifact counterscreen. IC50, µM. 79% of 170 active; call rule not given here
Active calls of the source: *; i = inactive; . = not tested or not shown; + = active, no number. Hits are enriched below; roughly 4.2% of the tested compounds scored in any of these assays. Rule as the data show it, unless noted: active = inhibition above about 27%; inactive = the rest.

SMILES	GDH-TPI counter-1	PrPC TRFRET	BJeLR lethal	Mtb FBA inh	RecA splice inh	Mtb FBA confirm	GDH-TPI counter-2	others
Cn1c(=O)c2ccccc2n(C)c1=O	.	-3.6	.	.	.	.	.
CCOC(=O)c1[nH]c2ccc(F)cc2c1NC(=O)c1ccccc1C(=O)O	-2.1	-1.4	-5.9	58.5*	-5.7	5.0	-0.4
CCN(CC)c1ccc(-c2n[nH]c(=S)n2-c2ccccc2)cc1	7.5	17.3	-1.0	37.0*	1.5	86.1*	68.2*
C#CCN(CC=C)Cc1ccc(OC)cc1OC	.	-4.6	.	.	.	.	.
CCN(CC)C(=O)c1cc2c(=O)n3cccc(C)c3nc2s1	12.1	-22.7	-21.5	69.0*	-15.1	147.7*	142.8*
CCCCn1nc2cc(C(=O)NCCc3cccs3)ccc2c1OCC	-0.4	2.9	0.6	61.9*	0.8	125.4*	103.4*
CN(C)[C@H]1CCN(c2cccc3c2S(=O)(=O)N(C2CC2)CCCO3)C1	.	1.1	.	.	.	.	.
CCCCCN(C(=O)Cc1c(C)n(CCCCC)c2ccccc12)c1ccc(Oc2cccnc2)c(C)c1	.	-3.1	.	.	.	.	.
C=CCN(C)C(C#CCCCC)c1ccccc1 (stereo unspecified)	.	-4.2	.	.	.	.	.
O=C(Nc1ccc(Nc2cccnc2)cc1)c1c[nH]c2ccccc12	.	-7.7	.	.	.	.	.
CC1CC(NC(=O)c2cc3c(=O)n4ccccc4nc3n2C)CC(C)(C)C1 (stereo unspecified)	7.4	-2.4	12.1	72.4*	-205.4	71.3*	62.4*
CCCn1c(=S)[nH]c2cc(OC)c(OC)cc2c1=O	12.3	.	-12.3	0.5	-7.9	.	.
Nc1ccc2nc(CCCCCCc3nc4ccc(N)cc4[nH]3)[nH]c2c1	4.7	1.5	.	7.4	7.4	.	.
O=[N+]([O-])c1ccc(-c2ccc(/C=N/n3cnnc3)o2)c(Br)c1	26.4	-28.4	4.0	-3.6	6.1	.	.
CC(C)CCN(CCC(C)C)CC(O)Cn1c2ccccc2c(=O)c2ccccc21 (stereo unspecified)	-1.5	5.4	-4.4	30.9*	i	45.1*	35.0*
COC(=O)CN(c1ccccn1)S(=O)(=O)c1ccccc1	16.7	-6.7	-2.2	37.5*	-0.6	115.4*	100.4*
O=C(NC1CCCCN(Cc2cccc(C(F)(F)F)c2)C1=O)c1cccc(F)c1 (stereo unspecified)	.	-4.8	.	.	.	.	.
Cc1[nH]nc2c1-c1nc3ccccc3nc1C(C)(C)C2	24.9	21.5	1.9	38.0*	0.0	16.5	17.9*
CCCCNC(=O)c1nc(-c2ccc(C(F)(F)F)cc2)oc1-c1ccccc1	.	1.2	.	.	.	.	.
COc1ccc(C2NC(=O)c3ccccc3N2)cc1OC (stereo unspecified)	11.9	-1.8	5.6	16.8	-2.0	.	.
CCCN(C(=O)C1CCCN(c2ncnc3c2nc2n3CCCCC2)C1)c1ccccc1C (stereo unspecified)	.	1.1	.	.	.	.	.
CN1CCN(CCNC(=O)c2ccc3nc(-c4ccc(F)cc4)c(-c4ccc(F)cc4)nc3c2)CC1	6.1	-32.5	4.1	57.8*	1.4	18.7	6.3	GDH-TPI DR=3.36*
COc1cc2[nH]c3c(=O)n(N)c(=O)[nH]c3c2cc1OC	11.2	0.8	7.5	34.2*	-2.3	1.4	-3.7
Nc1ncnc2oc(-c3ccco3)c(-c3ccco3)c12	23.0	12.7	-8.1	31.1*	0.1	+	142.5*
O=C(CCl)Nc1ncc(S(=O)(=O)c2ccc([N+](=O)[O-])cc2)s1	11.4	-16.4	.	-3.8	.	.	.
SMILES	GDH-TPI counter-1	PrPC TRFRET	BJeLR lethal	Mtb FBA inh	RecA splice inh	Mtb FBA confirm	GDH-TPI counter-2	others
COc1ccccc1C(=O)NC(C)c1ccccc1 (stereo unspecified)	-1.6	8.4	2.8	0.9	-0.3	.	.
O=C(O)C1CCN(C(=O)COc2ccc3c4c(c(=O)oc3c2)CCCC4)CC1	13.7	1.6	-1.1	100.3*	-2.4	57.5*	47.9*
Cc1ccc(Cn2cc(CN(C3CC3)S(=O)(=O)c3ccccc3Br)nn2)cc1	.	5.3	.	.	.	.	.
CCCc1cc(=O)oc2cc(C)cc(OC(C)C(=O)NCC3CCC(C(=O)O)CC3)c12 (stereo unspecified)	-4.9	-8.0	-4.0	69.3*	.	69.8*	46.0*
Cc1ccc(OCc2nnc(SCC(=O)Nc3ccc(S(N)(=O)=O)cc3)n2-c2ccc(Cl)cc2)cc1	.	-5.4	.	.	.	.	.
NC(=O)c1ccccc1NCC(=O)c1ccc(Cl)cc1	-0.4	5.4	3.9	43.2*	-0.6	158.8*	123.8*
COC(=O)[C@]12C[C@H](CC(=O)N3CCCC3)C(=O)N(Cc3cccc4ccccc34)C1=C[C@H](COCc1ccccc1)O[C@@H]2C	.	8.0	.	.	.	.	.
O=C(NCc1cccs1)C1CCCN(S(=O)(=O)c2ccccc2)C1 (stereo unspecified)	.	-2.5	.	.	.	.	.
CC(C)N(CCn1cnc2c([nH]c3ccccc32)c1=O)C(C)C	8.8	-3.0	2.8	7.7	-1.6	.	.
Cc1cc(=O)oc2cc(NC(=O)c3ccccc3Cl)ccc12	22.2	7.8	-0.3	95.6*	-1.1	0.0	0.3
Cc1cc(=O)oc2cc(OCC(=O)N3CCCC3)ccc12	1.6	-5.8	.	40.7*	.	13.1	5.3	GDH-TPI DR=5.29*
COc1ccc(C2c3ccc(O)cc3Oc3ncn4nc(-c5ccccn5)nc4c32)cc1OC (stereo unspecified)	1.3	-0.1	10.6	-3.4	2.3	.	.
NC(=O)c1cccn(Cc2ccc(C(F)(F)F)cc2)c1=O	10.7	5.6	7.8	52.2*	-1.0	96.3*	71.5*
COc1cccc(C=Nc2ccccc2C(=O)Nc2nccs2)c1OC	5.7	0.2	6.0	68.4*	-8.2	156.1*	125.9*
O=C(Nc1c(C(=O)O)[nH]c2ccccc12)NC1CCCCC1	3.4	-2.9	2.7	35.5*	3.6	+	174.2*
Cc1cc2cc(C#N)c(NCCNC(=S)NCCCN3CCOCC3)nc2cc1C	10.5	-6.0	-5.4	40.3*	-39.8	+	+
O=C(Nc1ccc(F)cc1)OCc1cn(Cc2cccc(F)c2F)nn1	.	9.5	.	.	.	.	.
O=C(CSc1nnc(-c2cnccn2)n1-c1ccccc1)c1ccccc1Br	.	-3.3	.	.	.	.	.
C=CCN1C(=O)/C(=C\c2cccc(OC(=O)c3ccco3)c2)SC1=S	-0.4	3.1	2.3	1.2	4.1	.	.
O=C1CCC[C@H]2C[C@H](NCc3cccc(I)c3)CC[C@]23CCCN13	.	-5.9	.	.	.	.	.
c1ccc(-c2nc3ccccc3s2)nc1	1.2	8.5	3.0	4.3	-0.7	.	.
S=C(NCc1ccccc1)N1CCn2cccc2C1c1cccnc1 (stereo unspecified)	-3.7	0.2	6.4	0.8	2.4	.	.
CNC(=S)N/N=C/c1ccc(-c2ccc(C(=O)O)cc2)o1	53.1*	-7.0	51.5*	40.7*	-3.7	+	+
COCC(=O)N[C@H]1C[C@@H]2O[C@@H](CO)CC[C@@H]2O[C@@H]1CCc1ccc(-c2ccccc2)cc1	.	-5.9	.	.	.	.	.
COc1ccc(-c2sc3ccc(OC)cc3c2C#CCCO)cc1	18.3	.	-0.1	8.2	-0.7	.	.
